Laboratory results: the supplement of paper PMC3334620
The full ranking holds about 33,000 sequences; the median of “E-score (-0.5 to 0.5)” is about -0.036, and the highest 2% start at about 0.37. The list comes from a sample in which the highest values are over-represented; it also holds similar and randomly drawn sequences.

The sequences below were run against T1, Yer064c (UniProt P40041) (assay: PBM E-score (8-mer binding enrichment) (E-score (-0.5 to 0.5)); higher = stronger / more preferred TF binding). Conditions: protein concentration: 200 nM; construct: GST-full length.
T1 sequence: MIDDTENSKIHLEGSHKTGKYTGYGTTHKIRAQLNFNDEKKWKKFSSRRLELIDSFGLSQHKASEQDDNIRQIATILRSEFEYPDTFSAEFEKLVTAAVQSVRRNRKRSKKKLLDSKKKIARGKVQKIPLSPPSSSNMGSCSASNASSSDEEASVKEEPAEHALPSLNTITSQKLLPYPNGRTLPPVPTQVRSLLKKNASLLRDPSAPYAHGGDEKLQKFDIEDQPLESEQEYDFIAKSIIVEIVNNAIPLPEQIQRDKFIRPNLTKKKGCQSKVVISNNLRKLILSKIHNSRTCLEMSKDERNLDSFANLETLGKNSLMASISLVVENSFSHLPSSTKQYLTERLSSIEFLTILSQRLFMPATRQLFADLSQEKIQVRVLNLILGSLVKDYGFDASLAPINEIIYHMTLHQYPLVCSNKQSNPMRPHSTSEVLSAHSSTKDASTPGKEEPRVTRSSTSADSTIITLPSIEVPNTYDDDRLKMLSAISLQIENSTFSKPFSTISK
Experimental: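 Universal 'all 10-mer' protein binding microarrays (Agilent AMADID 015681) probed with GST-tagged S. cerevisiae TFs (full-length or DBD) made by in vitro transcription/translation (PURExpress), about 100-200 nM. Bound TF was detected with fluorescent anti-GST. Each ungapped 8-mer (which stands for itself and its reverse complement) is scored by the PBM enrichment score (E-score), a modified Wilcoxon-Mann-Whitney statistic from -0.5 to +0.5, computed with the Universal PBM Analysis Suite. Scale: above 0.35 generally sequence-specific binding.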

| Sequence | PBM E-score |
| --- | --- |
| ATGCTTTG | -0.00054 |
| TAGGCGAA | -0.0147 |
| CGGATTAC | 0.0966 |
| AGGGAGTA | 0.0389 |
| TGTCGTAA | -0.0131 |
| CGACTGCA | 0.253 |
| GCTTGTAC | -0.18 |
| CATCACCA | -0.0269 |
| ACAACGGT | -0.116 |
| GCGTAGCC | 0.074 |
| CAGATGAC | 0.215 |
| GATTGGCC | -0.0787 |
| GGACGACC | -0.23 |
| AGTAAACC | -0.0239 |
| CGTCACTA | 0.0406 |
| AGTCTTCG | 0.418 |
| TACTACAA | 0.119 |
| TCAATCAA | 0.281 |
| GACTCGCC | 0.371 |
| TACGTCAA | -0.153 |
| AATCATCC | 0.468 |
| GGTCTTAC | 0.131 |
| AGTTCCAC | -0.0556 |
| ATGACTGC | 0.467 |
| AACGTGGG | -0.189 |

| Sequence | PBM E-score |
| --- | --- |
| TATAATGA | 0.256 |
| GTCCTCGA | 0.197 |
| CTACTGAG | 0.157 |
| CAGACTCG | 0.218 |
| CCATAAAG | -0.178 |
| GGTCGTAC | -0.205 |
| TAAAGTTA | 0.106 |
| GACTCCAA | 0.418 |
| AATTCAAC | -0.0608 |
| GTCATGAA | 0.308 |
| TAAAGTCA | 0.413 |
| AGCTGTCG | -0.196 |
| ACTACTAA | 0.25 |
| CGATGTCA | -0.0638 |
| AGCGAGGC | -0.282 |
| CCTTTCTA | -0.251 |
| AGTCGATA | 0.179 |
| ACTCACCG | 0.384 |
| ATGCCAAG | -0.0388 |
| CCTCATAG | -0.00122 |
| ACGTCTAA | 0.0568 |
| CGATTACA | 0.101 |
| GGGTCAGA | 0.00219 |
| AAGTCAAC | 0.367 |
| ATGGCGGG | -0.0628 |

| Sequence | PBM E-score |
| --- | --- |
| AAAGTGCC | -0.0752 |
| ATGATTAA | 0.472 |
| AGCGAGTC | 0.405 |
| AGTCATGC | 0.487 |
| CATCAGCA | -0.143 |
| CAGACTAC | 0.215 |
| AACTGGTA | -0.259 |
| ACAGACTA | 0.0746 |
| ACGACTTA | 0.276 |
| ATGTCAGC | -0.0283 |
| CAATCAGC | 0.317 |
| AAGTCATA | 0.46 |
| AGAGTCCT | 0.298 |
| TCGACTCA | 0.435 |
| CAGTCCCC | -0.225 |
| ACGATCCG | -0.0916 |
| GCTCATCC | -0.0652 |
| CAAGAGTA | 0.106 |
| ATCGCAGA | 0.0583 |
| AATAGTCC | 0.241 |
| ATCGTCAA | 0.0919 |
| CGAGATTC | 0.0578 |
| CCTAGTCA | 0.446 |
| CTGGGCTA | -0.161 |
| GCTAGTCA | 0.448 |

| Sequence | PBM E-score |
| --- | --- |
| CACTTACC | 0.0118 |
| GCGTCAGC | -0.304 |
| CGTCAGCA | -0.0315 |
| CATTACCC | 0.0868 |
| CGTCAGTA | 0.0514 |
| GACCGAAC | -0.059 |
| TAAGACTA | 0.423 |
| TCCCAGCA | -0.0166 |
| CCGAATCC | -0.186 |
| AAACTAAG | 0.175 |
| CACGACGC | -0.163 |
| AGTGACTA | 0.469 |
| CCCTCCAA | -0.12 |
| ATAGTCAT | 0.489 |
| AAGACCAG | -0.0791 |
| TGACTTAA | 0.435 |
| CCGGAGTA | 0.0206 |
| TCGACCAA | -0.188 |
| AGATGACA | 0.116 |
| AAGTCAGA | 0.341 |
| AGCGACTC | 0.412 |
| GAACTAGA | 0.0303 |
| CGCGACCC | -0.0841 |
| AAGGCATA | -0.129 |
| AGGTCTTA | 0.0474 |

| Sequence | PBM E-score |
| --- | --- |
| AGGAATCA | 0.429 |
| CAAATTTG | 0.13 |
| GAGACTGA | 0.28 |
| GACAGTCC | 0.0581 |
| TACTCAAA | 0.201 |
| ACTCATGA | 0.402 |
| GACTATGC | 0.397 |
| TAGAGAGA | 0.0957 |
| GTAAGTCA | 0.448 |
| GCGCGGAC | 0.0396 |
| ACTTAACG | 0.0504 |
| CCCGGCAA | -0.166 |
| ACTAACCG | 0.163 |
| ACCCTCAC | -0.132 |
| GGCGACTA | 0.402 |
| CATCATCC | 0.0788 |
| AAATCCCA | -0.203 |
| CAGGGGGC | -0.337 |
| AGGACTTG | 0.0575 |
| CCGTTCGA | 0.0719 |
| AATTGACC | -0.0998 |
| AAATGAGG | -0.229 |
| CAGGCATG | -0.133 |
| ATGATTTG | 0.299 |
| CTTAATCC | 0.114 |

| Sequence | PBM E-score |
| --- | --- |
| AGGATAGG | -0.0969 |
| CACTTTAC | 0.0259 |
| CCATATGA | 0.0961 |
| ATTGAATC | 0.375 |
| CAGTGATC | 0.0804 |
| AATCAGAT | 0.329 |
| ACTACGAC | 0.302 |
| GGCGAATA | -0.0639 |
| GAGTCAAA | 0.461 |
| AGCGGCGA | -0.0237 |
| AGACTCTA | 0.267 |
| CAGTCACA | 0.42 |
| AGATTCCA | 0.0276 |
| ATTCACCC | 0.0614 |
| ATCATGAT | 0.378 |
| ACTCTCAG | 0.125 |
| CAACTCAC | 0.224 |
| CGGGTAAC | -0.0478 |
| TAGAGTCA | 0.469 |
| TGTCAGAA | -0.00325 |
| CATTTTGC | -0.0161 |
| TAGAGTGA | 0.171 |
| AGCGTCCG | -0.131 |
| AATGACCA | 0.0838 |
| CCGTCACC | -0.189 |

| Sequence | PBM E-score |
| --- | --- |
| AATCATGA | 0.43 |
| AGGCGACT | 0.387 |
| AAGAGAGG | -0.104 |
| ACATGAGC | 0.046 |
| GTAGTAAA | 0.107 |
| GTCAATTA | 0.123 |
| ACGCGTGC | -0.0231 |
| GAAGTTAC | 0.0811 |
| CGCTACGC | -0.323 |
| ATGAGTGG | 0.193 |
| GAGATAGA | -0.206 |
| CGAGAGAC | 0.0137 |
| CGTGATAA | 0.0558 |
| AAGATACG | -0.0653 |
| AGACTCCA | 0.323 |
| CGCGATAC | -0.206 |
| ACAGTCAC | 0.405 |
| CCAGACTC | 0.206 |
| GTGGTTAA | 0.222 |
| AGTAAAAG | 0.0408 |
| ACGAGAAT | -0.125 |
| ATCCAAAC | 0.00765 |
| GAGGTAAA | 0.122 |
| ATACCCGA | -0.0409 |
| CGGACTAC | 0.248 |

| Sequence | PBM E-score |
| --- | --- |
| CTCATGAG | 0.3 |
| TGACTGAA | 0.432 |
| CTCCCCGA | -0.0625 |
| AGCCGAGA | 0.0772 |
| CACATGTC | 0.0407 |
| AGTAGTTA | 0.112 |
| CAGTACTC | 0.24 |
| GAAGAGTC | 0.426 |
| AAGTGATT | 0.394 |
| CCTCATGC | -0.144 |
| CTGAGTAC | 0.291 |
| AAAAGTCT | 0.0759 |
| GACTCAGC | 0.457 |
| TACTCACA | 0.367 |
| ACCACTTG | -0.0296 |
| GGAACTGA | -0.00126 |
| GTTGACAA | -0.00857 |
| CCATTGAC | 0.0546 |
| CAGTCAAC | 0.36 |
| CCGTATGC | -0.167 |
| CCACGTAA | -0.177 |
| CCGCCTAC | -0.132 |
| CTGACTCC | 0.46 |
| GAGACTGC | 0.217 |
| CCAGAGTC | 0.38 |

| Sequence | PBM E-score |
| --- | --- |
| GAGACAGC | 0.136 |
| CGACTATC | 0.359 |
| ACGCATGA | 0.146 |
| CCACTCAG | 0.0632 |
| TAACAGTA | -0.019 |
| AAGACAAT | -0.0159 |
| CGAGAGTC | 0.421 |
| CTGACCCC | -0.221 |
| TGTGCTAA | 0.0249 |
| ACACAGTC | 0.285 |
| ATTAGGCC | 0.00222 |
| AGATGATA | 0.0471 |
| AGTCTTAT | 0.383 |
| CTGAGAGA | -0.0026 |
| TATCATGA | 0.256 |
| ATGGCTCG | 0.237 |
| ACCTGGCA | -0.145 |
| ATGTAGCA | -0.146 |
| CACTATAC | -0.184 |
| AATCACAG | 0.359 |
| GTACCGCA | -0.0756 |
| AATAGCTA | -0.0209 |
| GTAGCCAA | -0.0169 |
